Shown is part of a subset that was picked to be rich in hits.
LmPK inh – LmPK (Leishmania mexicana) enzyme inhibition; Q27686; purified LmPK, Kinase-Glo ATP luminescence, 1 h; Potency, µM (titrated, usually from 57.5 µM), inactives show at the highest dose activity change, negative = inhibition, actives largely listed as inhibitors; actives 0.37% (n = 290,000); AID 1721; also: potency is read from the fitted curve at half-maximal effect; % is scaled to controls: 0 for no effect and ±100 for the full control effect
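ATP generated from ADP (0.1 mM) and PEP (0.5 mM) by 0.1 nM LmPK over 1 h at room temperature (pH 7.2 imidazole buffer) was detected by coupled luciferase luminescence. Values were normalized to uninhibited and no-enzyme wells.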
RE007 growth inh – less growth of the S. pombe RE007 Vpr strain | S. pombe RE007 Vpr strain, BacTiter-Glo ATP luminescence, 24 h | AID 651644 | actives 0.21% (n = 360,000) | Potency, µM (series often up to 92.2 µM), without a hit: at the top dose activity change, negative = less growth, usual class: inhibitors; active = well fitted falling curve with a large enough effect; inconclusive = small, poorly fitted or top-dose-only effect; inactive = no such curve, though single readings can be large or run the other way; also: potency is read from the fitted curve at half-maximal effect; % is scaled to controls: 0 for no effect and ±100 for the full control effect; nearly all actives have a fitted effect of over 50% in size
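Fission yeast strain RE007, carrying one chromosomally integrated HIV-1 vpr copy, was seeded at OD 0.01 in PMG+AL medium with 23 nL pinned compound. After 24 h at 30 °C and 99% humidity, viability was read by BacTiter-Glo luminescence.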
Shiga toxin inh – inhibitors of Shiga toxin in Vero cells | Vero cells, Shiga toxin protein synthesis inhibition reporter | actives 9.2% (n = 290,000) | AID 2315 | inhibition, % at 38.7 µM; in the data active = inhibition mostly above about 28%, no sharp cut-off; inactive = mostly below about 43%; also: 0% is about no effect
CHX counter – counter-screen hit for Shiga toxin inhibitors, cycloheximide; actives 12% (n = 300,000); AID 2314; max response, %; cell reporter, cycloheximide protein synthesis inhibition counterscreen; in the data active = max response mostly above about 13%, no sharp cut-off; inactive = mostly below about 14%; also: read at 38.3 µM for the half of the compounds with a filed dose; 0% is about no effect
FBPA Giardia inh – Giardia lamblia aldolase inhibition; purified Giardia FBPA; Potency, µM (top dose mostly 59.6 µM), inactives show at the highest dose activity, negative = inhibition, most hits filed as inhibitors; AID 2451; actives 0.71% (n = 290,000); A8B2U2; also: potency is read from the fitted curve at half-maximal effect; % is scaled to controls: 0 for no effect and ±100 for the full control effect; nearly all actives have a fitted effect of over 55% in size
Target sequence (A8B2U2 whole entry, looked up): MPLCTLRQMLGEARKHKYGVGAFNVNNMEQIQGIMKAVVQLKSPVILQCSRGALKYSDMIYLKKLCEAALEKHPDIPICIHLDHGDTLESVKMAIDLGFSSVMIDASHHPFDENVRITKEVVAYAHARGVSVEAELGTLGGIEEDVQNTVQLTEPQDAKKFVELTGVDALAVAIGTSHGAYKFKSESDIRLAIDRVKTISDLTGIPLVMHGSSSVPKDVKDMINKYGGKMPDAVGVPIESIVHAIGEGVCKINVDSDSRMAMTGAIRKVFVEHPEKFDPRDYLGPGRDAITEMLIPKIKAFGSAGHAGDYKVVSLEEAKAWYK
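40 nM FBPA preincubated 10 min at RT with compound (up to 57.5 uM final), then substrate plus GAPDH/TPI/NAD/arsenate coupling and diaphorase/resazurin added. Fluorescence read after 20 min at RT, 525/598 nm.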
Tb PYK inh – blocks Trypanosoma brucei pyruvate kinase. Q57TT1. Potency, µM (doses to about 76.8 µM), for inactives: at the highest dose activity, negative = inhibition, most hits filed as inhibitors. TbPYK enzyme, Kinase-Glo Plus ATP luminescence, 45 min. actives 0.12% (n = 410,000). AID 624173; also: potency is read from the fitted curve at half-maximal effect; % is scaled to controls: 0 for no effect and ±100 for the full control effect; nearly all actives have a fitted effect of over 50% in size
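Assay buffer: 50 mM TEA pH 7.2, 100 mM KCl, 10 mM MgCl2, 0.05% BSA, 0.01% Tween-20. Pyruvate kinase from T. brucei plus substrate met compound, then ADP (130 uM final). Luminescence was read post 45 min RT.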
* = called active by the depositor; ? = inconclusive; nt = no result given; + = active, no number; [ ] = dose if it differs, or a comment. Unless noted, calls follow the shape of the dose curve; as a rule, active = well fitted curve in the direction sought with a large enough effect; inconclusive = small, poorly fitted or top-dose-only effect, or another doubt; inactive = no such curve, though single readings can be large; an effect the other way counts as inactive or inconclusive.

SMILES	LmPK inh	RE007 growth inh	Shiga toxin inh	CHX counter	FBPA Giardia inh	Tb PYK inh
CC(=O)[C@@H]1[C@H]2[C@H](C(=O)[C@H]3OC[C@@H]2O3)[C@H]2C=Cc3ccccc3N21	nt	nt	nt	nt	22.3µM*	nt
Cc1ccc(NC(=O)c2sc3ccccc3c2Cl)nc1	-22.1%	6.2%	65.4*	42.9*	0.4%	-9.8%
O=C(CSc1ncccn1)Nc1ccc2c(c1)OCO2	nt	-4.3%	nt	nt	nt	-1.4%
Cc1nnc(N/N=C/c2ccccc2O)n1N	-0.7%	0.3%	30.8*	17.5*	7.06µM*	0.1%
CCOc1ccc(CNS(=O)(=O)c2ccc(-c3coc(C)n3)cc2)cc1OC	nt	nt	nt	nt	nt	-5.8%
C=CC[N+]1([C@H]2C[C@H]3[C@@H]4CC[C@H]5C[C@H](OC(C)=O)[C@@H](N6CCCCC6)C[C@]5(C)[C@H]4CC[C@]3(C)[C@H]2OC(=O)CC)CCCCC1	nt	nt	nt	nt	nt	-7.5%
CC(C)c1ccc(-c2cc(C(=O)N3N=C(C(F)F)CC3(O)C(F)F)c3ccccc3n2)cc1 (stereo unspecified)	3.2%	-11.0%	83.3*	22.8*	-12.7%	3.7%
CCCC1CC(C)(C(=O)CSc2n[nH]c(-c3ccccc3)n2)OC1=O (stereo unspecified)	0.1%	5.9%	20.3	13.1	-3.4%	-19.9%
COc1cccc(C(=O)Nc2ccc3[nH]ncc3c2)c1OC	-0.6%	-5.4%	71.4*	32.5*	0.5%	-11.6%
N#Cc1ccc(Oc2cccc3cccnc23)c([N+](=O)[O-])c1	-0.8%	-3.9%	24.7	-1.0	-28.4%	3.1%
c1ccc(-c2csc(-c3ccc(-c4csnn4)cc3)n2)cc1	1.0%	4.8%	16.9	6.6	0.0%	4.9%
Cc1ccc(OCc2nnc(SCC(=O)Nc3ccccc3C(C)C)o2)cc1	nt	nt	nt	nt	nt	0.6%
CCOc1ccccc1N1CCN(C(=O)c2cn(CC3CCCCC3)nn2)CC1	-8.4%	4.7%	142.1*	37.4*	nt	1.2%
O=C1c2ccccc2S(=O)(=O)N1CCOc1ccc(F)cc1	-2.5%	-4.7%	55.1	20.9*	7.2%	1.9%
O=C(COC(=O)C1=Cc2ccccc2OC1)NC1CCCC1	0.0%	-11.1%	5.0	16.7*	-2.6%	-3.6%
CC1CCN(S(=O)(=O)c2cc(C(=O)NCc3ccc(F)cc3)n(C)c2)CC1	nt	nt	nt	nt	nt	1.7%
Cc1ccc(N=C2NC(=O)C(CO)(CO)S2)cc1	0.1%	-12.4%	10.3	8.8*	-20.6%	-0.2%
O=C(/C=C\Nc1ccccn1)c1ccccc1	12.6µM*	0.0%	54.9*	17.3	2.4%	-16.4%
O=C(NCCOc1ccccc1F)c1cc(F)c(F)cc1Cl	6.7%	-0.2%	86.3*	36.4*	-1.8%	-4.4%
O=C(NCCc1ccc(O)cc1)c1ccc(Cl)cc1	2.3%	-0.4%	69.5*	55.8*	-1.8%	-7.0%
Cc1ccc(NC(=O)Cn2cc(S(=O)(=O)c3ccccc3)c(=O)c3cc4c(cc32)OCO4)cc1	nt	nt	nt	nt	nt	-10.4%
c1ccc(OCCCc2nc(-c3cccnc3)no2)cc1	4.3%	-28.1%	-14.7	12.5	-14.6%	2.0%
CCc1ccccc1N(C)C(=O)c1cn(-c2cccc(OC)c2)c(=O)c2ccccc12	nt	nt	nt	nt	nt	-13.6%
COCCC(=O)N1CCC(C(=O)Nc2ccc(Oc3ccccc3)nc2)CC1	1.2%	-5.3%	65.6*	63.0*	8.2%	7.3%
O=C(NC(=S)Nc1ccccc1Br)C1CCCCC1	nt	-28.3%	nt	nt	nt	-1.7%
SMILES	LmPK inh	RE007 growth inh	Shiga toxin inh	CHX counter	FBPA Giardia inh	Tb PYK inh
CCC(=O)Nc1nc(-c2ccc3c(c2)OCCO3)cs1	-1.4%	0.1%	+	30.8*	-2.6%	-1.6%
Cc1ccc(NC(=O)CS(=O)CC(=O)Nc2ccccc2-c2ccc(C)o2)cc1 (stereo unspecified)	3.3%	3.1%	-7.4	0.2	-10.0%	-1.7%
COc1ccc(NC(=O)C(C)SCc2ccccc2)cc1OC (stereo unspecified)	-0.8%	14.2%	-3.1	6.4	1.1%	-2.1%
CCCCCOc1ccc(C(=O)CCN2CCOCC2)cc1	1.7%	17.8µM*	nt	-3.6	-8.8%	-5.0%
CCOc1ccc(C(=O)CCN2CCCCC2)cc1	-1.9%	35.5µM*	-17.9	5.9	12.3%	-7.3%
CC(=O)Nc1ccc(OCc2cnc(Cl)s2)cc1	-2.2%	23.7%	35.1	25.0*	3.0%	5.8%
Cn1cc([N+](=O)[O-])c(C(=O)Nc2ccc3c(C(F)(F)F)cc(=O)oc3c2)n1	-0.1%	12.6%	12.3	14.9*	nt	0.2%
O=S(=O)(Nc1ccc(C(F)(F)F)cc1)c1ccc2c(c1)OCCO2	nt	nt	nt	nt	nt	9.4%
Cc1ccc(NC(=O)CSc2ccccc2NC(=O)c2ccccc2Cl)cc1Cl	1.4%	nt	25.9	17.9*	-1.0%	-1.1%
N#C/C(=N\Nc1ccc([N+](=O)[O-])cc1)C(=N)N1CCOCC1	-1.0%	-7.6%	68.8*	45.8*	-14.7%	0.6%
CC(=O)[C@H]1[C@@H]2C(=O)N(c3cccc(Cl)c3)C(=O)[C@@H]2[C@H]2c3ccccc3C=CN21	7.5%	-14.0%	13.0	11.1	?	-3.0%
O=C(NCC1COc2ccccc2O1)c1ccc(Cl)cc1 (stereo unspecified)	-1.5%	?	38.7	16.1*	-0.6%	-14.9%

Assay outcomes as filed in PubChem BioAssay.
